Assay results: PubChem BioAssay AID1626 (SRMLSC, 2009)
About 2,000 (0.91%) of roughly 220,000 compounds were called active. Not shown: some 2% with an inconclusive outcome. A selection follows. Measured potencies and affinities stand elsewhere. Unmarked numbers belong to inactive results. No stated cut-off is given here; in the data, inconclusive means inhibition above about 80% without an active follow-up result; inactive means below that; test concentration not stated here.

Assay: M. tuberculosis H37Rv growth inhibitors, H37Rv strain (AID 1626);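 further: bacteria incubated seven days before Alamar blue readout; 0% = bacteria only wells and 100% = bacteria with antibiotic wells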
Conditions: hits give high values, concentration not given here
Work on Nc1nn(-c2cccc(F)n2)cc1-c1ccccc1 yielded an inhibition of -5.22%. O=C(COc1ccc(Cl)cc1)Nc1ccccc1N1CCOCC1 gave an inhibition of -1.58%. Work on CCCCNC(=O)COC(=O)c1ccc(Cl)c(S(N)(=O)=O)c1 yielded an inhibition of -0.33%. With CCCCNC(=O)COC(=O)c1ccc(F)cc1Cl the inhibition was 10.1%. Compound CNC(=O)COC(=O)c1cc(F)c(F)cc1Cl has an inhibition of 4.23%. In the case of CCCNC(=O)COC(=O)c1cc(SC)ccc1Cl, the inhibition is reported as 7.67%. Compound CC(C)(C)NC(=O)COC(=O)c1cc(F)c(F)cc1Cl has an inhibition of 38.6%. In the case of CC(C)NC(=O)COC(=O)c1cc(Br)ccc1Cl, the inhibition is reported as 4%. In the case of CC(/C=C/c1ccccc1)=N\Nc1nc(-c2ccccc2)cs1, the inhibition is reported as 5.57%. Work on CCCCn1nnc(NC(=O)c2ccc(-c3ccccc3[N+](=O)[O-])o2)n1 yielded an inhibition of 9.1%. Work on CCc1ccc(NS(=O)(=O)c2ccc(OC)c(C)c2)cc1 yielded an inhibition of 16.8%. With Cc1nn(C(=O)c2c(-c3ccccc3)noc2C)c(C)c1N=Nc1cc(C(F)(F)F)cc(C(F)(F)F)c1 the inhibition was 4.12%. In the case of COC(=O)CNC(=O)C1CCN(c2nc(C)cc(C)n2)CC1, the inhibition is reported as -8.28%. In the case of CCOC(=O)CN1C(=O)C(CC)Oc2ccccc21 (stereo unspecified), the inhibition is reported as -1.23%. CCOC(=O)N1c2ccccc2C=CC1OCC (stereo unspecified) gave an inhibition of -8.15%. Work on O=C(CN1CCN(c2ccccc2Cl)CC1)NC1CCCc2ccccc21 (stereo unspecified) yielded an inhibition of 14.2%. Work on CCCC1(CCC)C(=O)NC(=NCc2ccccc2)NC1=O yielded an inhibition of -6.66%. CCCCOc1cccc(C(=O)O)c1 showed an inhibition of -6.88%. With CCCCOc1cccc(-c2nnc(N)s2)c1 the inhibition was 37.6%. C=CCCCCCCCC(=O)OC gave an inhibition of -15.6%. O=C(CSc1n[nH]c(-c2cccs2)n1)NCc1ccc2c(c1)OCO2 gave an inhibition of 6.67%. With CCOC(=O)Nc1c(C)n(C)n(-c2ccccc2)c1=O the inhibition was -5.08%. Work on COC(=O)c1ccccc1NC(=O)CSc1nnc(-c2ccc(C)cc2)o1 yielded an inhibition of 6.5%. With O=C(OCC#CCSc1nnc(-c2cccc3ccccc23)o1)c1ccco1 the inhibition was 64.9%. With Cc1ccc(-c2nnc(-c3ccc(NC(=O)c4ccco4)cc3)o2)cc1 the inhibition was 6.39%. With O=C(OCc1nnc(-c2ccccc2)o1)c1ccco1 the inhibition was 5.59%. With Cc1ccc(CN2CCc3c(OCC(=O)Nc4cc(C)ccc4C)cccc3C2=O)cc1 the inhibition was 4.57%. In the case of CC1CCCCN1S(=O)(=O)c1ccc(S(=O)(=O)N2CCN(c3ccccc3)CC2)cc1 (stereo unspecified), the inhibition is reported as -4.53%. O=C(c1ccco1)N1CCN(S(=O)(=O)c2ccc(C3CCCCC3)cc2)CC1 gave an inhibition of -4.85%. CCOc1ccc(N2C(=O)CNC2=S)cc1 showed an inhibition of -2.82%. Compound CCOc1ccc(N2CC(=O)N(c3ccc(OCC)cc3)CC2=O)cc1 has an inhibition of -2.5%. For CCOC(=O)c1cnc2ccc(OCC)cc2c1NCc1cccnc1, the inhibition was 10.7%. CCOC(=O)c1cnc2ccc(OC)cc2c1NCc1ccccc1 gave an inhibition of 20.8%. In the case of CCSc1nnc(NC(=O)C2Cc3ccccc3CN2C(=O)c2ccco2)s1 (stereo unspecified), the inhibition is reported as -9.18%. With COC(=O)CC1COc2ccccc2N1C(=O)c1ccc(OC)cc1 (stereo unspecified) the inhibition was -4.78%. With COc1ccccc1C1C([N+](=O)[O-])=C(N)Oc2c1c(=O)oc1ccccc21 (stereo unspecified) the inhibition was -2.62%. N#CC1=C(N)NC(SCC(=O)c2ccc(Br)cc2)=C(C#N)C12CCCCC2 showed an inhibition of 79.4%. With N#CC1=C(N)NC(SCC(=O)c2ccc(Cl)cc2)=C(C#N)C12CCCC2 the inhibition was 21.4%. For CCN(CC)CCOC(=O)c1ccc(NC(=O)c2cn(-c3ccccc3)nc2-c2cccs2)cc1, the inhibition was 31.3%. Compound Cc1c(CN2CCCCC2C)c(=O)n(-c2ccccc2)n1C (stereo unspecified) has an inhibition of -1.26%. Work on CNC(=O)Nc1ccc2nc(C)sc2c1 yielded an inhibition of -3.76%. With Cc1nc2ccc(NC(=O)c3ccco3)cc2s1 the inhibition was 5.89%. Cc1cc(N2CCN(C)CC2)nc2ccc(NC(=O)c3cccnc3Cl)cc12 gave an inhibition of -11.1%. In the case of CCN1CCN(c2cc(C)c3cc(NC(=O)c4ccc(Br)o4)ccc3n2)CC1, the inhibition is reported as -5.55%. Work on CCCC(=O)Nc1nc2ccc(NC(=O)c3ccc(Br)o3)cc2s1 yielded an inhibition of -1.78%. Work on Cc1nc2ccc(NC(=O)N(C)c3ccccc3)cc2s1 yielded an inhibition of 76.8%. In the case of CCN1CCN(c2cc(C)c3cc(NC(=O)c4cccnc4Cl)ccc3n2)CC1, the inhibition is reported as -2.95%. In the case of Cc1cc(N2CCN(C)CC2)nc2ccc(NC(=O)c3ccc(Br)o3)cc12, the inhibition is reported as 5.2%. For COC(=O)/C=C1\C(=O)N(c2nc3ccccc3s2)C(=S)N1c1ccc(F)cc1, the inhibition was 3.22%. With O=C(N/C(=C\c1ccccc1)C(=O)N1CCN(CCO)CC1)c1ccccc1 the inhibition was -6.53%. Cn1cc(C(=O)NP(=O)(N2CCOCC2)N2CCOCC2)c2ccccc21 gave an inhibition of 4.83%.
